Measured values taken from PubChem BioAssay AID493044 (Johns Hopkins Ion Channel Center, 2011).
Measured potencies and affinities stand elsewhere. The source made the active and inactive calls.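 Rule for the calls: active = potentiation or inhibition of the KCNQ1 potassium channel at some dose, with a concentration-response curve obtained; inactive = no effect at any dose, or no curve obtained.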

These compounds were tested against Potassium voltage-gated channel subfamily KQT member 1 (Homo sapiens) (UniProt P51787) (assay: KCNQ1 channel current modulation by KCNQ2 openers, dose response, selectivity assay for KCNQ2 activator project, automated patch clamp, KCNQ1-CHO cells (AID 493044)). Conditions: automated patch clamp current (IonWorks); series mostly up to 30 µM.
Chain of Potassium voltage-gated channel subfamily KQT member 1 (Homo sapiens) (P51787 whole entry, looked up): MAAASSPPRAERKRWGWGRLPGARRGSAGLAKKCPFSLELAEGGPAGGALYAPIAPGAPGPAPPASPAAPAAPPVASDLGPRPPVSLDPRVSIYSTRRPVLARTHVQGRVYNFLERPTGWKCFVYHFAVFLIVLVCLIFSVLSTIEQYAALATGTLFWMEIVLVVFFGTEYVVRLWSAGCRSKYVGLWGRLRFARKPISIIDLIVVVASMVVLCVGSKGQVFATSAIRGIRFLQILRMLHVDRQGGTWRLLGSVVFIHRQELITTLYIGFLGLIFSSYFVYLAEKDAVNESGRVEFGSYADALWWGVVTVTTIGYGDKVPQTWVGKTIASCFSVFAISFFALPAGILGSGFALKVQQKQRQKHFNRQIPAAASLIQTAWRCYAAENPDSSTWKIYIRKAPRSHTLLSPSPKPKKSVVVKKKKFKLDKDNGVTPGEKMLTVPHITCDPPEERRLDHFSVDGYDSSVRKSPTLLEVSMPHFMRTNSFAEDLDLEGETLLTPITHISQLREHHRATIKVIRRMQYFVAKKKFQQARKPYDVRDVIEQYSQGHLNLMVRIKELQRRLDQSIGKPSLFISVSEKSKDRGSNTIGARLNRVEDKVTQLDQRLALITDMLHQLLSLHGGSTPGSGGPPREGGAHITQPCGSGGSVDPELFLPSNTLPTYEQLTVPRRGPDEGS

outcome, inactive:
Cc1cc(C)c(NC(=O)C2CC3CCC2C3)c(C)c1 (centres undefined)
Cc1cc(C)c(NC(=O)CC(C)(C)C)c(Cl)c1
CCCCC(=O)Nc1c(C)cc(C)cc1Cl
Cc1cccc(C)c1NC(=O)C1CC2CCC1C2 (centres undefined)
